{"source": "the supplement of paper PMC8728848", "binders": {"B1": {"name": "CFEM-SCL (Saccharomyces cerevisiae), O13547 (protein)", "chain": "MRATTLLSSVVSLALLSKEVLATPPACLLACVAQVGKSSSTCDSLNQVTCYCEHENSAVKKCLDSICPNNDADAAYSAFKSSCSEQNASLGD"}}, "test_in_all_cases": "glycan array binding signal (z-score within array); higher = stronger binding", "settings_in_all_cases": "glycan notation: IUPAC condensed, linker removed", "key": {"Gal6S(b1-4)GlcNAc": {"target": "Gal6S(b1-4)GlcNAc", "in_short": "(§1)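 The binding signal is a Z-score computed within each array. Data were drawn from 3228 arrays in the Consortium for Functional Glycomics database, restricted to those with a known protein sequence. Scores were averaged over arrays of the same protein sequence at different concentrations or buffers, and over linkers, and negative values can be taken as non-binding.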"}, "GalNAc(b1-4)GlcNAc": {"target": "GalNAc(b1-4)GlcNAc", "in_short": "as §1"}, "[1]": {"target": "GalNAc(b1-4)GlcNAc(b1-2)Man", "in_short": "as §1"}, "[2]": {"target": "Glc(a1-6)Glc(a1-6)Glc(a1-6)Glc", "in_short": "as §1"}, "GlcA(b1-3)GlcNAc": {"target": "GlcA(b1-3)GlcNAc", "in_short": "as §1"}, "[3]": {"target": "GlcNAc(b1-2)[GlcNAc(b1-4)]Man(a1-3)[GlcNAc(b1-4)][GlcNAc(b1-2)Man(a1-6)]Man(b1-4)GlcNAc(b1-4)GlcNAc", "in_short": "as §1"}, "[4]": {"target": "GlcNAc(b1-2)[GlcNAc(b1-4)]Man(a1-3)[GlcNAc(b1-4)][GlcNAc(b1-2)[GlcNAc(b1-6)]Man(a1-6)]Man(b1-4)GlcNAc(b1-4)GlcNAc", "in_short": "as §1"}, "[5]": {"target": "Kdn(a2-3)Gal(b1-4)[Fuc(a1-3)]GlcNAc", "in_short": "as §1"}, "[6]": {"target": "Man(a1-2)Man(a1-2)Man(a1-3)Man", "in_short": "as §1"}, "[7]": {"target": "Neu5Ac(a2-3)Gal(b1-3)[Fuc(a1-4)]GlcNAc(b1-3)Gal(b1-4)[Fuc(a1-3)]GlcNAc", "in_short": "as §1"}, "[8]": {"target": "Neu5Ac(a2-3)Gal(b1-4)GlcNAc(b1-3)GalNAc", "in_short": "as §1"}, "[9]": {"target": "Neu5Ac(a2-3)Gal(b1-4)[Fuc(a1-3)]GlcNAc(b1-6)[Gal(b1-3)]GalNAc", "in_short": "as §1"}, "[10]": {"target": "Neu5Ac(a2-3)Gal6S(b1-4)GlcNAc", "in_short": "as §1"}, "[11]": {"target": "Neu5Ac(a2-6)Gal(b1-4)GlcNAc", "in_short": "as §1"}, "[12]": {"target": "Neu5Ac(a2-6)Gal(b1-4)GlcNAc(b1-3)Gal(b1-4)GlcNAc(b1-3)Gal(b1-4)GlcNAc(b1-2)Man(a1-3)[Neu5Ac(a2-6)Gal(b1-4)GlcNAc(b1-3)Gal(b1-4)GlcNAc(b1-3)Gal(b1-4)GlcNAc(b1-2)Man(a1-6)]GalNAc", "in_short": "as §1"}, "[13]": {"target": "Neu5Ac(a2-6)Gal(b1-4)GlcNAc(b1-3)Gal(b1-4)GlcNAc(b1-3)[Neu5Ac(a2-6)Gal(b1-4)GlcNAc(b1-3)Gal(b1-4)GlcNAc(b1-6)]GalNAc", "in_short": "as §1"}, "[14]": {"target": "Neu5Gc(a2-3)Gal(b1-3)GlcNAc", "in_short": "as §1"}}, "note": "The entries come from a sample that favours the strongest signals as a whole."}
{"binder": "B1", "values": [{"measurement": "glycan array binding signal (z-score)", "setting": "Gal6S(b1-4)GlcNAc", "value": -0.027}, {"measurement": "glycan array binding signal (z-score)", "setting": "GalNAc(b1-4)GlcNAc", "value": 0.047}, {"measurement": "glycan array binding signal (z-score)", "setting": "[1]", "value": -0.281}, {"measurement": "glycan array binding signal (z-score)", "setting": "[2]", "value": -0.331}, {"measurement": "glycan array binding signal (z-score)", "setting": "GlcA(b1-3)GlcNAc", "value": -0.277}, {"measurement": "glycan array binding signal (z-score)", "setting": "[3]", "value": -0.326}, {"measurement": "glycan array binding signal (z-score)", "setting": "[4]", "value": -0.303}, {"measurement": "glycan array binding signal (z-score)", "setting": "[5]", "value": -0.086}, {"measurement": "glycan array binding signal (z-score)", "setting": "[6]", "value": 0.113}, {"measurement": "glycan array binding signal (z-score)", "setting": "[7]", "value": -0.234}, {"measurement": "glycan array binding signal (z-score)", "setting": "[8]", "value": -0.277}, {"measurement": "glycan array binding signal (z-score)", "setting": "[9]", "value": 0.813}, {"measurement": "glycan array binding signal (z-score)", "setting": "[10]", "value": -0.311}, {"measurement": "glycan array binding signal (z-score)", "setting": "[11]", "value": -0.282}, {"measurement": "glycan array binding signal (z-score)", "setting": "[12]", "value": 1.21}, {"measurement": "glycan array binding signal (z-score)", "setting": "[13]", "value": -0.146}, {"measurement": "glycan array binding signal (z-score)", "setting": "[14]", "value": -0.298}]}
